From PubChem BioAssay AID1851 (National Center for Advancing Translational Sciences (NCATS), 2009)
Several values for one entry are separate records, joined by “and”; a condition that tells them apart may be missing. Identical values can stand only once. In all, about 16,000 compounds went through this assay and about 4,000 (25%) were called active. Not shown: some 26% with an inconclusive outcome. Calls follow the shape of the dose curve; as a rule, active = well fitted curve in the direction sought with a large enough effect; inconclusive = small, poorly fitted or top-dose-only effect, or effect the other way; inactive = no such curve, though single readings can be large or run the other way. Only a sample is shown.

biological target: Cytochrome P450 2C9 (Homo sapiens) (UniProt P11712); experiment: Cytochrome panel assay with activity outcomes; details: recombinant CYP, pro-luciferin dealkylation, luminescence, p450-cyp2c9; series mostly up to 57.1 µM; activity, negative = inhibition: at the top concentration
% is scaled to controls: 0 for no effect and ±100 for the full control effect.

Sequence of Cytochrome P450 2C9 (Homo sapiens) (P11712 whole entry, looked up): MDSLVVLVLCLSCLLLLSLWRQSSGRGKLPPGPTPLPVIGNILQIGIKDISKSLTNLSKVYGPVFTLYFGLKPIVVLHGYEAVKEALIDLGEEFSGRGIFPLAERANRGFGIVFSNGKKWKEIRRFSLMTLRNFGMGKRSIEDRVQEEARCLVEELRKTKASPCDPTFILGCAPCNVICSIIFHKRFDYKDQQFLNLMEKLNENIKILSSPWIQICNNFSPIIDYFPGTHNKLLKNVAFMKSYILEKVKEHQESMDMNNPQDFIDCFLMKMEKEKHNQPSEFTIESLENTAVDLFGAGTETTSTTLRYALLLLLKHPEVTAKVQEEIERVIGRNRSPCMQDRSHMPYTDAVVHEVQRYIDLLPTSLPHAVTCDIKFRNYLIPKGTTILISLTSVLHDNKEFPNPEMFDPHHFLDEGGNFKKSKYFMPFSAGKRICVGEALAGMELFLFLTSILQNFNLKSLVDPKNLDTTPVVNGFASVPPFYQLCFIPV

| SMILES | AC50 | activity, negative = inhibition |
| --- | --- | --- |
| CCCSc1nc(NCc2ccco2)c2c3c(sc2n1)COC(C)(C)C3 | 6.31 µM (active) | – |
| Cc1cc(-c2n[nH]c(=S)o2)c(C)n1-c1ccccc1 | 12.6 µM (active) | – |
| Cc1cc2c(=O)[nH]c(N)nc2nc1C | – | 0.234% [at 11.4 µM] (inactive) |
| COc1ccc(C(NC(=O)c2ccc(-c3ccccc3)cc2)c2ccccc2)cc1 (centres undefined) | – | -18.1% (inactive) |
| Cc1ccc(S(=O)(=O)Nc2ccccc2C(=O)c2ccc(C)c(C)c2)cc1 | – | 5.56% [at 11.4 µM] (inactive) |
| Cc1nc2cnc(N3CCNCC3)nc2n(-c2ccccc2)c1=O | – | 11.8% (inactive) |
| O=C1C(C2=NC(C(=O)O)C3C(=O)N(c4ccc(Cl)cc4)C(=O)C23)=C(O)c2ccccc21 (centres undefined) | – | -11.2% (inactive) |
| C/C(=N\n1nnnc1Nc1ccccc1)c1ccc(N)cc1 | 11.2 µM (active) | – |
| CC(=O)n1c(COS(C)(=O)=O)nc2ccccc21 | – | -7.23% [at 11.4 µM] (inactive) |
| COc1ccc2c(c1)c(CC(=O)O)c(C)n2C(=O)c1ccc(Cl)cc1 | – | 6.09% (inactive) |
| Cc1cc(C(F)F)n2nc(C(=O)Nc3sc4c(c3C#N)CCC(C)C4)nc2n1 (centres undefined) | – | -11.3% (inactive) |
| Cc1nc2c(C(=O)N3CCOCC3)cnn2c(C)c1Cc1ccc(Cl)cc1 | 7.94 µM (active) | – |
| c1ccc(Nc2ncncc2-c2ccoc2)cc1 | – | 4.61% [at 2.29 µM] (inactive) |
| Cc1ncc2c(c1O)COP(=O)(O)OC2 | – | -10.3% (inactive) |
| O=C(O)c1ccc(NCc2nc3cc4ccccc4cc3[nH]2)cc1 | – | 8.12% [at 11.4 µM] (inactive) |
| CCN(CC)c1ncnc2c1sc1nc(C)cc(C)c12 | 17.8 µM (active) | – |
| COc1ccccc1CNc1ncnc2ccc(-c3cccc(C#N)c3)cc12 | – | -23.5% [at 2.29 µM] (inactive) |
| CN(C)c1ccc(-c2nccc(NCCN3CCOCC3)n2)cc1 | – | 5.77% [at 2.29 µM] (inactive) |
| COC(=O)[C@@]1(Cc2ccc(F)cc2)[C@H]2c3cc(C(=O)N4CCCC4)n(Cc4cccc5ccccc45)c3C[C@H]2CN1C(=O)c1ccccc1 | 1.58 µM (active) | – |
| CCNC(=O)COC(=O)c1cc(=O)[nH]c2ccccc12 | – | 67.2% (inactive) |
| CC(=O)NCCNc1ncnc2ccc(-c3cccc(NS(C)(=O)=O)c3)cc12 | – | -12.9% [at 2.29 µM] (inactive) |
| COc1ccc(C(=O)/C=C(/C)N(C)C)cc1 | – | -8.1% (inactive) |
| Cc1cccc(N2CCN(c3ccc(NC(=O)/C=C(/C(=O)O)c4ccccc4)cc3)CC2)c1 | – | -27% (inactive) |

| SMILES | AC50 | activity, negative = inhibition |
| --- | --- | --- |
| O=C1[C@@H]2C=CC=CC2=NC(=S)N1CCN1CCC(=C(c2ccc(F)cc2)c2ccc(F)cc2)CC1 | 31.6 µM (active) | – |
| O=C(O)C1CCCN1C(=O)OCc1ccccc1 (centres undefined) | – | -14.5% (inactive) |
| C[C@@H](O)[C@H]1C(=O)N2C(C(=O)O)=C(S[C@@H]3CN[C@H](C(=O)N(C)C)C3)[C@H](C)[C@H]12 | – | 12.1% [at 25.6 µM] (inactive) |
| Nc1ccc(Nc2ccccc2)cc1 | 8.91 µM (active) | – |
| CC(C)=NO[C@@H](C)c1cn([C@H](CO)Cc2ccccc2)nn1 | – | 16.5% [at 11.4 µM] (inactive) and 5.66% [at 11.4 µM] (inactive) |
| CC[C@@]12CCCN3CCc4c(n(c5ccccc45)C(=O)C1)[C@H]32 | inactive | – |
| NC(N)=NNC(=O)C(=O)O | – | -4.6% [at 11.4 µM] (inactive) |
| CN1CCN(c2ncc3nc(-c4ccc(Cl)cc4)c(=O)n(CCC#N)c3n2)CC1 | – | -0.813% (inactive) |
| Cc1nn(-c2ccccc2)c2c1C(c1ccc(O)c(O)c1)N1C(=N2)C(Nc2ccccc2)=Nc2ccccc21 (centres undefined) | 1.26 µM (active) | – |
| N#Cc1ccc(CN2CCCC3(CCN(S(=O)(=O)c4ccccc4)CC3)C2)cc1 | 12.6 µM (active) | – |
| Cn1c(SCC(=O)c2ccc3c(c2)Cc2ccccc2-3)nnc1-c1ccccc1 | 8.91 µM (active) | – |
| N#Cc1cccc(-c2ccc3ncnc(NC4CCNCC4)c3c2)c1 | – | 10.5% [at 2.29 µM] (inactive) |
| CCCOc1ccc(C(=O)NC(=S)Nc2nc3ccc(C)cc3s2)cc1 | – | -22.2% (inactive) |
| NC(=O)c1ncn([C@@H]2O[C@@H](CO)[C@@H](O)[C@H]2O)c1O | – | -6.99% (inactive) |
| CC(SCc1cn2cc(Cl)ccc2n1)C(=O)O (centres undefined) | – | -37.7% (inactive) |
| CC(C)Cn1cnc2c(SCc3ccccn3)nc(N)nc21 | – | 0.334% [at 11.4 µM] (inactive) |
| O=C1C=C(c2cccs2)CC(c2cccs2)C1n1cnc([N+](=O)[O-])c1 (centres undefined) | 14.1 µM (active) | – |
| CC(=O)NCCNc1ncnc2ccc(-c3ccc4c(c3)OCO4)cc12 | – | 5.09% [at 2.29 µM] (inactive) |
| CCCN(C(=S)Nc1ccccc1)C1CCS(=O)(=O)C1 (centres undefined) | – | -18% (inactive) |
| CC(C)N1CCC(=NNC(=O)c2ccc(Br)o2)CC1 | – | -17% (inactive) |
| OC[C@@H]1O[C@H](n2cnc3c(/C=C(\O)c4ccccc4)ncnc32)[C@H](O)[C@@H]1O | – | 0.392% [at 11.4 µM] (inactive) |
| CCOc1ccc(-c2nnn(CC(=O)Nc3cc(OC)ccc3OC)n2)cc1OCC | – | -21.2% (inactive) |
| COC(=O)c1ccc(C(NC(=O)c2ccccc2)[C@]2(C)C[C@H]2C2CCCCC2)cc1 (some centres undefined) | – | -21.3% (inactive) |

| SMILES | AC50 | activity, negative = inhibition |
| --- | --- | --- |
| OCCn1cnc2c(SCc3ccccc3)ncnc21 | – | 12.5% [at 11.4 µM] (inactive) |
| COC(=O)[C@@]1(Cc2ccc(F)cc2)[C@H]2c3cc(C(=O)N4CCCC4)n(CCN4CNCC4=O)c3C[C@H]2CN1C(=O)c1ccccc1 | 7.94 µM (active) | – |
| CCN(CC)CCOc1ccc(Cc2ccccc2)cc1 | 15.8 µM (active) | – |
| O=C(O)[C@@H]1[C@@H]2C[C@H]([C@@H](Br)[C@H]2N2C(=O)CCC2=O)[C@@H]1C(=O)O | – | 8.14% [at 11.4 µM] (inactive) |
| O=C(O)CC/C=C\CC[C@H]1[C@@H](N2CCCCC2)[C@@H](O)C[C@@H]1OCc1ccc(-c2ccccc2)cc1 | – | 11.9% (inactive) |
| O=C(c1cc(-c2cccs2)on1)N1CCN(c2ccc(F)cc2)CC1 | 1.58 µM (active) | – |
| C[C@@H]1/C=C\CC(=O)OC[C@H](C)C(=O)N[C@@H](C)C(=O)OC1 | – | 5.57% [at 11.4 µM] (inactive) |
| C[C@@]12CCC(=O)C=C1CC[C@@H]1[C@@H]2[C@H](O)C[C@]2(C)[C@@H]1CC[C@]2(O)C(=O)COC(=O)CCC(=O)O | – | -12.8% (inactive) |
| C[N+]1(NCC[N@@+]2(C)CCc3ccccc3C2)CCCCC1 | – | 5.5% [at 11.4 µM] (inactive) |
| O=C(c1cccc(F)c1)N1CCC2(CC1)CCN(c1ccc(-c3ccccc3)cc1)CC2 | – | 5.13% (inactive) |
| N#C/C(=C\c1ccc(Cl)cc1)c1nc2ncccc2[nH]1 | 7.08 µM (active) | – |
| Cc1ccc(C(=O)NCCNC(=O)CN2CCOCC2)cc1 | – | -18.5% (inactive) |
| CC(=O)N1N=C(c2cccc([N+](=O)[O-])c2)OC1c1ccc(Cl)cc1Cl (centres undefined) | 1.26 µM (active) | – |
| O=C(O)c1ccccc1C(=O)NNc1ccc(Cl)cc1 | – | -11.7% (inactive) |
| c1ncc(-c2ccoc2)c(NC2CC2)n1 | – | 5.65% [at 2.29 µM] (inactive) |
| COc1ccc(S(=O)(=O)N2CCC(NC(=O)Nc3ccc(C)cc3)CC2)cc1 | – | -17.7% (inactive) |
| Cc1noc(C)c1-c1cncnc1NCc1ccccc1 | – | 18.5% [at 2.29 µM] (inactive) |
| NCCNS(=O)(=O)c1ccc(N)cc1 | – | -0.285% [at 11.4 µM] (inactive) |
| Cc1ccc(Oc2nc(-c3ccccc3)ncc2S(C)(=O)=O)cc1 | 2.51 µM (active) | – |
| COc1cc(C=O)ccc1OCCOCCOc1ccccc1Cl | 12.6 µM (active) | – |
| COc1ccccc1CCn1c(=O)c(-c2ccc(F)c(F)c2)nc2cncnc21 | 6.31 µM (active) | – |
| CCOC(=O)N/N=C1/C[C@@H](O)[C@@H](O)[C@@H]2[C@@H]3C(=O)N(CC)C(=O)[C@H]3CC[C@H]12 | – | 8.47% [at 11.4 µM] (inactive) |
| Cc1c(C(=O)NN2CCN(C)CC2)cccc1[N+](=O)[O-] | – | 32.4% (inactive) |

| SMILES | AC50 | activity, negative = inhibition |
| --- | --- | --- |
| O=C(CCc1ccc(S(=O)(=O)NC2CCCCC2)cc1)N(Cc1ccccc1)Cc1ccccc1 | 1 µM (active) | – |
| O=C(Nc1cccc(Cl)c1)N1CCN2C(=O)c3ccccc3C12c1ccccc1 (centres undefined) | 2.51 µM (active) | – |
| COc1ccc([C@H](O)c2ccccn2)cc1 | – | -12.5% [at 11.4 µM] (inactive) |
| CN(Cc1ccco1)c1nc(-c2ccc3c(c2)OCO3)nc2ccccc12 | – | -18.1% [at 2.29 µM] (inactive) |
| COc1ccc(CCN2CC34C=CC(O3)C(C(=O)NCc3ccccc3)C4C2=O)cc1OC (centres undefined) | inactive | – |
| O=C(O)CCSC1=NCCN1 | – | 2.01% [at 11.4 µM] (inactive) |
| Cc1cccc(N(C)S(=O)(=O)c2ccc3[nH]c(=O)c(=O)[nH]c3c2)c1 | 4.47 µM (active) | – |
| O=C(OCc1ccc(Cl)cc1Cl)c1cccnc1Cl | 17.8 µM (active) | – |
| Cc1[nH]n(-c2ccc(S(=O)(=O)O)cc2)c(=O)c1N=Nc1ccccc1 | – | 21.2% [at 11.4 µM] (inactive) |
| CCC(C)(C(=O)NC1CCCC1)N(CC1CCCO1)C(=O)c1ccc2c(c1)OCO2 (centres undefined) | – | -11.3% (inactive) |
| CN(C)c1ccc(N=Cc2nc(-c3ccccc3)oc2O)cc1 | 7.08 µM (active) | – |
| CC(Oc1ccccc1)C(=O)Nc1nc2c(s1)C(=O)CC(C)(C)C2 (centres undefined) | 6.31 µM (active) | – |
| CN(Cc1ccco1)c1ncncc1-c1ccoc1 | – | -8.69% [at 2.29 µM] (inactive) |
| O=C(COC(=O)COc1ccccc1)Nc1ccc(OC(F)(F)F)cc1 | – | -22.1% (inactive) |
| CN(C)c1ncc2nc(-c3cc(F)cc(F)c3)c(=O)n(C[C@H]3CCCO3)c2n1 | – | 19.4% (inactive) |
| Cc1ccc(NC(=O)CCc2ccc(S(=O)(=O)NC3CCCCC3)cc2)cc1 | 3.98 µM (active) | – |
| Cc1ccc(CSc2nnc(-c3ccncc3)n2CC2CCCO2)cc1 (centres undefined) | 15.8 µM (active) | – |
| Cc1cc([N+](=O)[O-])c(C)c(Br)c1C | – | 20.3% [at 11.4 µM] (inactive) |
| Cc1cccc(-n2ncc3c(Nc4c(C)n(C)n(-c5ccccc5)c4=O)ncnc32)c1 | – | 9.11% (inactive) |
| CCn1c(-c2nonc2NC(=O)c2ccccc2)nc2ccccc21 | 0.501 µM (active) | – |
